52 compounds from ChEMBL document CHEMBL4513216, “Probing the Open Global Health Chemical Diversity Library for Multistage-Active Starting Points for Next-Generation Antimalarials” (ACS Infect Dis, 2020) can be followed below.

Among all 68,000 compounds or so, about 2,700 (4%) showed an effect of 50% or more. The sample holds strong results, similar compounds and a random draw of the others, so the mix is not that of the screen.

The assay concerns Plasmodium berghei. The assay is described as follows: Screen against P. berghei liver stage (PbLuc), transformed with Luciferase, at 2uM. The assay is classed as functional, HepG2. To be noted: tested at 2 uM.
In the case of `CC(C)NC(=O)N1CCC[C@H]1C(=O)NCCCc1cccc(F)c1`, the INHIBITION is recorded as -22.24%.
The figure for `CCN1CCCC(O)(CNCc2ccccn2)C1` (configuration not stated) is -36.39%; for `CCn1ncc(CN2CCCC(n3c(=O)oc4ccccc43)C2)c1C` (configuration not stated) it is -3.96%; for `CSc1ccc(OC(C)C(=O)Nc2c(C)n[nH]c2C)cc1` (configuration not stated) it is 3.5%.
The figure for `CCc1n[nH]c(C2CN(Cc3csc(COC)n3)CCO2)n1` (configuration not stated) is 12.58%; for `CC(C)N(C)Cc1cc(=O)n2c(n1)CN(C(=O)c1cnccn1)CCC2` it is -14.64%.
To `Cc1cccc(CN2C[C@@H]3CN(C4CCOCC4)C[C@@H]3C2=O)c1` belongs 6.22%.
`Cn1nc(Cn2cccc2)c2c1CN(Cc1ccoc1)C2`: the INHIBITION was 50.32%.
As for `Cc1cc(N2CCC(O)(CN(C)C(=O)CCN)CC2)c2cnccc2n1`, the INHIBITION is reported as 57.47%.
The figure for `CN(C)C(=O)CCN1CC(c2ccccc2)(c2ccccc2)CCC1=O` is 64.08%; for `CCc1nc(C2CCCN(C(=O)NC(C)C)C2)no1` (configuration not stated) it is 9.82%.
`COc1ccccc1-n1cc(C(=O)NCCCn2ccnn2)cn1`: the INHIBITION is recorded as 32.73%.
Regarding `Cc1nn(C)c(C)c1C1COCCN1C(=O)c1cc(F)ccc1F` (configuration not stated), the INHIBITION is recorded as 21.52%.
As to `CC(c1ccco1)N(C(=O)c1cccc(C#N)c1)C1CC1` (configuration not stated), the INHIBITION was 32.93%.
To `Cc1occc1C(=O)N1CCC2(CCN(Cc3ccccn3)C2=O)C1` (configuration not stated) belongs 49.25%; to `CC(C)OCCC(=O)NCCC(=O)N1CCN(c2ccccn2)CC1`, -8.63%.
Take `COc1ccc(C(=O)N2CCC(Nc3cccnn3)CC2)c(OC)c1`: the INHIBITION worked out at -51.92%.
To `Fc1ccc(CN2CCCC(c3cc4ncccc4[nH]3)C2)cc1` (configuration not stated) belongs -6.41%; to `COc1ccc(C[C@H]2CNCC[C@@H]2OC)cc1`, 18.65%; to `COc1ccc(N2CCN(CC[C@H](O)c3ccccc3)CC2=O)cc1`, 17.28%.
Regarding `CCc1nnc(SC2CCCN(c3cccc(F)c3)C2=O)n1C` (configuration not stated), the INHIBITION came to 77.68%.
On to `N#Cc1cccc(OCCN2CCCC2C(=O)N2CCSCC2)c1` (configuration not stated), for which the INHIBITION is given as 9.04%.
The figure for `N#Cc1ccc(CS(=O)(=O)NC(=O)c2ccc3c(c2)COC3)cc1` is -14.32%.
To `COc1ccc(OCCC(=O)N2CCCC2Cn2cccn2)cc1` (configuration not stated) belongs -28.79%; to `Cc1cn[nH]c1C1COCCN1C(=O)c1ccc2c(c1)CCCC2` (configuration not stated), 72.17%.
Turning to `Cn1nc2c(cc1=O)CN(Cc1nnc(-c3ccco3)o1)CC2`, the INHIBITION is -32.49%.
The figure for `Cc1noc(C)c1-c1cccc(C2CCCNC2)n1` (configuration not stated) is 29.48%; for `O=C(CC1CCCC1)N1CCOC(c2nc(-c3ncccn3)no2)C1` (configuration not stated) it is 57.82%.
To `O=C(NC1CC1)c1cc(NC(=O)N2CCCC2)ccc1Cl` belongs 31.51%; to `O=c1[nH]c(COc2ccc(Cl)cc2)nc2c1CCNC2`, 12%; to `Cc1ccccc1[C@@H]1CN(Cc2c(C)noc2C)C[C@H]1C(=O)O`, -18.65%.
`NC(=O)c1cc(C2CCCN(CCc3ccccn3)C2)n[nH]1` (configuration not stated): the INHIBITION was 58.53%.
The figure for `COc1cc(CN2CCCCCC2c2cccs2)cc(OC)c1OC` (configuration not stated) is 11.24%; for `CC(C)=CCN1CCN(CCCc2ccccc2)[C@H]2CS(=O)(=O)C[C@H]21` it is 7.29%; for `COC(=O)[C@H](C)NC(=O)c1cc(-c2cccc(Cl)c2)no1` it is 11.28%.
The figure for `CN(Cc1nc2ccccc2[nH]1)C(=O)CN(C)c1ccc(Cl)cn1` is 60.71%.
To `Cc1c(C2CCCN(C(=O)c3cccnc3)C2)n2c(nc1=O)CCC2` (configuration not stated) belongs -16%.
As for `O=c1cc(Cn2ccnc2)nc2n1CCCN(Cc1ccco1)C2`, the INHIBITION is on record as -0.18%.
Regarding `O=C(c1ccc2[nH]ccc2c1)N1CC[C@@H]2CN(CC3CC3)CCO[C@@H]2C1`, the INHIBITION is given as 12.83%.
As for `CCCNC(=O)C1(CC2CC(c3ccccc3OC)=NO2)CCOCC1` (configuration not stated), the INHIBITION is listed as 51.57%.
Regarding `O=C(c1cnc(C2CC2)s1)N1CCCCC1Cn1cccn1` (configuration not stated), the INHIBITION is listed as 21.31%.
To `CCc1ncc2c(n1)CN(CC(=O)Nc1nncs1)CC2` belongs 21.12%.
In the case of `Cc1cc(CN2CCc3nc(N4CCOCC4)nc(O)c3CC2)c(C)s1`, the INHIBITION is 22.84%.
For `Cc1nc2ccccc2nc1CN1CCCCC1Cn1cncn1` (configuration not stated), the INHIBITION amounted to 12.74%.
The figure for `CCN(Cc1nc2c(cnn2C)c(=O)[nH]1)Cc1ccco1` is 53.98%; for `Cc1ccc(C(=O)N2CC[C@H]3[C@H]2CCN3CC2CCOCC2)cc1F` it is -4.54%; for `O=C(Nc1ccc2c(c1)OCO2)Nc1cnn(C2CCOCC2)c1` it is -59%.
`CNc1nccnc1C1CCN(C(C)C)CC1`: the INHIBITION came to -5.95%.
The figure for `O=C1CCC(C(=O)N(Cc2ccsc2)CC2CCCO2)=NN1` (configuration not stated) is 50.59%; for `OC(CN1CCOCC1)c1ccc(Br)cc1` (configuration not stated) it is 36.23%.
To `Cc1ccc(NS(=O)(=O)c2cc3c(c(C(=O)O)c2)OCCO3)c(F)c1` belongs 57.95%.
To `Cn1nccc1C(=O)N1CCC(n2cc(-c3ccsc3)nn2)CC1` belongs 15.68%.
